This is part of a sample that, as a whole, favours compounds with a hit. Of some 83,000 tested, about 20% had one in any assay.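 The endpoint reported here, percent growth, reads 100 for growth as untreated, 0 for no net growth and -100 for all cells dead.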 Values without a mark were called inactive. Activity calls are given as the source filed them. How the source made its calls: active means growth percent below 10; inactive means the rest.
What was measured:
Assay in all cases: NCI-60 one-dose screen, 48 h (100 = growth as untreated, 0 = no growth, -100 = all killed)
Conditions in all cases: 10 µM unless noted
T-47D breast = test system: T-47D breast
MDA-MB-435 melanoma = test system: MDA-MB-435 melanoma
SW-620 colon = test system: SW-620 colon
MCF7 breast = test system: MCF7 breast
HCT-116 colon = test system: HCT-116 colon
HCC-2998 colon = test system: HCC-2998 colon
KM12 colon = test system: KM12 colon
BT-549 breast = test system: BT-549 breast

Compound | growth (T-47D breast) | growth (MDA-MB-435 melanoma) | growth (SW-620 colon) | growth (MCF7 breast) | growth (HCT-116 colon) | growth (HCC-2998 colon) | growth (KM12 colon) | growth (BT-549 breast)
N#Cc1c2cccnc2c2nnc3cc(Cl)c(Cl)cc3n12 | 25.9% | 84.4% | -39% (active) | 1.41% (active) | -73.1% (active) | 13.4% | 47.5% | –
O=Nc1ccc(O)c2ccccc12 | -9.85% (active) | -63.8% (active) | 12.1% | -37.8% (active) | 0.195% (active) | 68.4% | 14% | –
C=C(C)C(C(=O)OCC)(C(=O)OCC)C(C)C | 124% | – | 107% | 97.4% | 109% | 119% | 106% | 115%
COc1cc(-c2nn(-c3ccc(NC(=O)Nc4ccc(Cl)c(Cl)c4)cc3)cc2-c2ccncc2)ccc1Cl | 47.5% | 29.1% | 35.2% | 28.4% | 13.4% | 21.8% | 16.1% | –
COc1cc(-c2nn(-c3ccc(NC(=O)c4ccc(Cl)c(C(F)(F)F)c4)cc3)cc2-c2ccncc2)ccc1Cl | 26.7% | 24.3% | 6.21% (active) | 21% | 9.19% (active) | 31.8% | – | –
NCCCOc1cc2ccccc2cc1C(=O)Nc1ccc(Cl)cc1OC(=O)c1cc2ccccc2cc1OCCCN | -55.9% (active) | -76.9% (active) | -94.9% (active) | -78.9% (active) | -92.6% (active) | – | – | –
COc1cc(-c2nn(-c3ccc(NC(=O)c4cc(Cl)cc(Cl)c4)cc3)cc2-c2ccncc2)ccc1Cl | 79.8% | 84.1% | 77.2% | 78% | 64.9% | 62.2% | 38.7% | –
O=C(Nc1ccc(-n2cc(-c3ccncc3)c(-c3ccc(Cl)c(O)c3)n2)cc1)Nc1cc(C(F)(F)F)cc(C(F)(F)F)c1 | 23.8% | 6.62% (active) | 26.1% | 11% | 10.5% | 36.1% | – | –
COc1cc(-c2nn(-c3ccc(NC(=O)c4ccc(Cl)c(Cl)c4)cc3)cc2-c2ccncc2)ccc1Cl | 64.9% | 86.2% | 48.6% | 60.6% | 25% | 48.3% | 25.1% | –
COc1cc(-c2nn(-c3ccc(NC(=O)Nc4cc(C(F)(F)F)cc(C(F)(F)F)c4)cc3)cc2-c2ccncc2)ccc1Cl | 8.74% (active) | 0.886% (active) | 13.9% | -4.41% (active) | -11% (active) | -7.63% (active) | 0.412% (active) | –
CC(O)CCC(C)[N+](=O)[O-] (centres undefined) | 103% | – | 104% | 101% | 109% | 126% | 103% | 106%
CC1(C)N=C(N)N=C(N)N1c1cccc(CCCCOc2ccccc2)c1 | 37.7% | – | 12.6% | 1.62% (active) | 11.3% | 27.1% | 15.9% | 35.7%
C/C=C/C/C=C/[C@H](C)C[C@H](O)[C@@H]1C[C@@H]2O[C@H]2/C=C/[C@H](O)[C@@H](O)/C=C/C[C@H](C)CC(=O)O1 | 69.9% | 117% | 94.1% | 83.7% | 70.6% | 95.1% | 80.2% | –
C/C=C/C/C=C/[C@H](C)C[C@H](O)[C@@H]1C[C@@H]2O[C@H]2/C=C/[C@@H]2OC(C)(C)O[C@H]2/C=C/C[C@H](C)CC(=O)O1 | -4.89% (active) | 77.1% | 56.8% | 45.1% | 18.6% | 71.9% | 31.7% | –
C=C[C@]1(C)C=C2C(=O)[C@@]3(O)OC[C@@]4(CCCC(C)(C)C43O)C2(O)C(O)C1 (some centres undefined) | 20.9% | 60.2% | -57.7% (active) | 21% | -79.6% (active) | – | – | –
O=C(Nc1ccc(-n2cc(-c3ccncc3)c(-c3ccc(Cl)c(O)c3)n2)cc1)c1ccc(Cl)c(C(F)(F)F)c1 | 47.2% | 3.99% (active) | -79.4% (active) | 6.22% (active) | -100% (active) | 5.55% (active) | 3.31% (active) | –
COc1ccc(C(=O)NCCNc2nccc(-c3c(-c4ccc(F)cc4)nc4sccn34)n2)cc1 | 58.2% | 43.6% | 52.3% | 25.1% | 31.8% | 97% | – | –
CC(=O)Nc1nc(C)c(C(=O)NNC(=O)Nc2ccccc2)s1 | 91.1% | 128% | 100% | 100% | 102% | 104% | 98.6% | –

Compound | growth (T-47D breast) | growth (MDA-MB-435 melanoma) | growth (SW-620 colon) | growth (MCF7 breast) | growth (HCT-116 colon) | growth (HCC-2998 colon) | growth (KM12 colon) | growth (BT-549 breast)
O=C1c2cc([N+](=O)[O-])ccc2-c2cc(Cl)c(NC(=O)C(F)(F)F)cc21 | 85.2% | 114% | – | 35.8% | 104% | 104% | 114% | 108%
CCCCCCNc1nc(N2CCOCC2)c2[nH]c(NCCCCCC)nc2n1 | -70.4% (active) | -58.6% (active) | – | -88.4% (active) | -100% (active) | -100% (active) | -89.9% (active) | -81.4% (active)
O=c1c2c(c3ccccc3n1-c1ccccc1)NC(=S)NC2c1ccc(Cl)cc1 (centres undefined) | 67.4% | 30.4% | 57.1% | 60% | 16.1% | 35.7% | – | –
N#CCCCCCCCCCCC#N | 96.2% | 91.9% | – | 104% | 105% | 95% | 111% | 102%
N#Cc1c2ncccc2c2nnc3cc(Cl)c(Cl)cc3n12 | 60.4% | 106% | 78.7% | 38.9% | 78.7% | 75.6% | 89% | –
O=C(Nc1ccc(-n2cc(-c3ccncc3)c(-c3ccc(Cl)c(O)c3)n2)cc1)c1cc(Cl)cc(Cl)c1 | 79.1% | 42.2% | 0.0883% (active) | 51.6% | 16.1% | 33% | 19.3% | –
CC(=O)Nc1nc(C)c(C(=O)N/N=C/N2CCOCC2)s1 | 102% | 127% | 107% | 98.6% | 93.8% | 157% | 105% | –
Cc1ccccc1-n1c(C)nc2cc(NC(=O)c3ccc(Cl)cc3)ccc2c1=O | 29% | 43.7% | 86% | 57.8% | 74.8% | 80.9% | 76.6% | –
CC(CCN1CCN(CCC(C)CC(C)(C)C)C1CC(C)CC(C)(C)C)CC(C)(C)C (centres undefined) | 91.8% | 104% | 89.4% | 95.7% | 60.9% | 78.2% | 91% | –
N#Cc1ccc(NC2c3ccccc3CC2O)cc1 (centres undefined) | 103% | 117% | – | 95.8% | 101% | – | 112% | 99.2%
C[C@]12C=CC(=O)C=C1[C@@H](F)C[C@@H]1[C@@H]2[C@@H](O)C[C@@]2(C)[C@H]1CC[C@]2(O)C(=O)CO | 99.4% | 103% | – | 87.4% | 105% | 105% | 100% | 78.5%
O=C(Nc1ccc(-n2cc(-c3ccncc3)c(-c3ccc(Cl)c(O)c3)n2)cc1)Nc1ccc(Cl)c(C(F)(F)F)c1 | 4.31% (active) | -37.7% (active) | 11% | -0.973% (active) | -15.8% (active) | 0.686% (active) | 1.21% (active) | –
O=C1Nc2c(c(=O)n(-c3ccccc3)c3ccccc23)C(c2ccc(Cl)cc2)N1 (centres undefined) | 91.5% | 99.9% | 98% | 91.1% | 56.2% | 61% | 61.1% | –
COc1cc(-c2nn(-c3ccc(NC(=O)Nc4ccc(Cl)c(C(F)(F)F)c4)cc3)cc2-c2ccncc2)ccc1Cl | 15.1% | 4% (active) | 13.4% | 8.22% (active) | 2.34% (active) | -2.15% (active) | 6.77% (active) | –
COC1=CC(c2ccc[nH]2)=N/C1=C\c1[nH]c(C)c(C(=O)CCCCC(=O)NC(C)(C)C)c1C | 40.1% | 7.73% (active) | – | -15.1% (active) | – | 30.5% | 20.5% | -11.2% (active)
CN1C(=O)C(=Cc2coc3ccc(Br)cc3c2=O)C(=O)N(C)C1=O | 101% | 109% | – | – | 95.2% | 98.5% | 114% | 106%
COc1ccc(/C(=C(\c2ccccc2)[N+](=O)[O-])c2ccc(OCCN3CCCC3)cc2)cc1 | 51.5% | 48.2% | – | 37.4% | 44.5% | 80.8% | 54.1% | 74.2%

Reference: PubChem BioAssay (NCI)
